Screens (PubChem BioAssay)
Compounds with a hit are over-represented: about 10% of the library has one in this group of screens.
HEK293 tox – cytotoxic compounds in HEK 293 cells; HEK 293 viability, ATP luminescence (CellTiter-Glo), 48-72 h; 94,000 compounds, 6.6% hits; Potency, µM (doses to about 115 µM), without a hit: top-dose activity change, negative = cytotoxicity, actives largely listed as inhibitors; also: nearly all actives have a fitted effect of over 60% in size
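Read-out: CellTiter-Glo ATP luminescence. Cells: HEK 293, 250 cells/well. Exposure: 48 or 72 hr, 37 degree Celsius.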
Luciferase inh – blocks purified firefly luciferase enzyme activity; 76,000 compounds, 2.5% hits; AID 1347043; Potency, µM (doses to about 115 µM), hits mostly inhibitors; purified P. pyralis luciferase, luminescence, biochemical; P08659; also: nearly all actives have a fitted effect of over 65% in size
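Luminescence read by CCD imaging after purified firefly luciferase (10nM final) was added to substrate buffer holding 10uM D-luciferin and 10uM ATP, pH 7.5, pre-dosed with compound.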
NPR1 antag – antagonists of human natriuretic peptide receptor Npr1; P16066; HEK293 hNpr1 GloSensor cGMP, ANP-stimulated luminescence; Potency, µM (series often up to 46.3 µM), for the others: top-dose activity change, negative = inhibition, most hits filed as inhibitors; 76,000 compounds, 1.6% hits; AID 1347048; calls by dose curve; also: nearly all actives have a fitted effect of over 60% in size
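Compound pre-incubated 30 min at room temperature on GloSensor-loaded HEK293 cells stably carrying hNpr1 and the pGS-40F cGMP biosensor. Stimulation uses hNppA at 0.1 nM final; luminescence is taken at baseline and 20 min post-agonist.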
3T3 cytotox – cytotoxic compounds in NIH 3T3 cells; NIH 3T3 viability, CellTiter-Glo ATP luminescence, 48-72 h; Potency, µM (highest dose often 96.7 µM), without a hit: at the highest dose activity change, negative = cytotoxicity, actives largely listed as inhibitors; 94,000 compounds, 4.3% hits; also: nearly all actives have a fitted effect of over 55% in size
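Cells were seeded at 400 per well, treated with pin-transferred compound, and kept 48 or 72 hr at 37 °C before CellTiter-Glo addition and luminescence imaging of cellular ATP.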
GPT2 inhibitor – GPT2 alanine aminotransferase inhibition. Recombinant GPT2, coupled pyruvate oxidase/HRP Amplex Red fluorescence. Potency, µM (highest dose often 57.7 µM), for the others: top-dose activity change, negative = inhibition, usual class: inhibitors. 100,000 compounds, 0.25% hits. AID 1671188; also: nearly all actives have a fitted effect of over 60% in size
Target sequence (Q8TD30 whole entry, looked up): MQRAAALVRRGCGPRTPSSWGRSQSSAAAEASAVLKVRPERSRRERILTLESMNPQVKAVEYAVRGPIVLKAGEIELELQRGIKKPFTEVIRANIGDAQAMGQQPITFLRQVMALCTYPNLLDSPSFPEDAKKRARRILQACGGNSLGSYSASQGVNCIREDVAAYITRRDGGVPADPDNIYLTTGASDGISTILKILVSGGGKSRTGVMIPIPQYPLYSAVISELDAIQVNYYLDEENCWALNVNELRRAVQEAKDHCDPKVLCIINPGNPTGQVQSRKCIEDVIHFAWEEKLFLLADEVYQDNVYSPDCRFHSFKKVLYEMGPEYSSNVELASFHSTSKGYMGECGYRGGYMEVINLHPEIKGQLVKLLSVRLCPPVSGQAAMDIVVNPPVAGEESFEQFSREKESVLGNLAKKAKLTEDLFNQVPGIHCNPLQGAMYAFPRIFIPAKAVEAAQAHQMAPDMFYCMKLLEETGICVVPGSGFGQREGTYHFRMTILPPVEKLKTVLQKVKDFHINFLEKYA
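GPT2 10ng/uL, a-KG 250uM, L-Ala 2mM, HEPES pH7.5 + 0.0001% Tween; 30 min RT. Then Amplex mix (PO/HRP/ThPP), 30 min RT dark, fluorescence. AOA 50uM used as positive control.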
* = called active by the depositor; i = inactive; ? = inconclusive; / = no result shown; ! = a repeat was not active; [ ] = dose if it differs, or a comment. Unless noted, calls follow the shape of the dose curve; as a rule, active = well fitted curve in the direction sought with a large enough effect; inconclusive = small, poorly fitted or top-dose-only effect, or another doubt; inactive = no such curve, though single readings can be large; an effect the other way counts as inactive or inconclusive. % is scaled to controls: 0 for no effect and ±100 for the full control effect; potency is read from the fitted curve at half-maximal effect.

SMILES | HEK293 tox | Luciferase inh | NPR1 antag | 3T3 cytotox | GPT2 inhibitor
COc1ccc(-c2cc(N3CCN(C(=O)c4ccc(Cl)cc4OC)CC3)n[nH]2)cc1 | ? | i | ? | ? | i
COc1ccc(-c2cn3c(n2)CO[C@@H](CNCc2ccc(Cl)cc2)C3)cc1 | 89µM* | 63µM* | ? | 100µM* | 5%[88.5 µM]
COc1ccc(-c2cnc3[nH]cc(CC(=O)NCCc4ccccn4)c3c2)cc1 | -23%[172 µM] | i | 3%[70.6 µM] | ? | 2%[88.5 µM]
CC(C)n1cc(CN(C)C(=O)c2cc(COc3ccccc3)on2)cn1 | ? | ? | 0% | ? | i
CC(C)C[C@@H]1N[C@H](C(=O)N2CCOCC2)Cc2cn(Cc3ccccn3)c3cccc1c23 | 100µM* | i | -5%[70.6 µM] | ? | i
Cc1nnc(-c2cc(-c3cccc(N(C)C)c3)ccn2)n1Cc1ccccc1 | 89µM* | ? | 4%[70.6 µM] | 50µM* | -12%[88.5 µM]
CCCC(=O)N1Cc2ccccc2CC2(CCCCN2CC)C1 (centres undefined) | ? | / | / | ? | -1%
O=C(NCCCc1ccccc1)C1CCN(c2nccc(Nc3ccccc3F)n2)CC1 | 35µM* | / | / | ? | i
O=C(NCCOc1ccccc1)c1cnc2n1CCN(Cc1cccs1)CC2 | ? | i | -9%[70.6 µM] | ? | i
COc1ccccc1C(=O)N1CCC(C(NC(=O)c2cccs2)C(=O)N2CCCCC2)CC1 (centres undefined) | -1% | i | -6% | -25% | i
O=C(C1CCCN1C(=O)c1ccc(C(F)(F)F)cc1)N1CCC(c2nc3ncccc3[nH]2)CC1 (centres undefined) | i | / | / | -13% | 2%
COc1ccc(-n2c(=O)c(C(=O)NC3CC3)nc3cccnc32)cc1 | -10%[172 µM] | / | / | -16%[138 µM] | 0%[88.5 µM]
Cc1nn(-c2ccccc2)c2c1C(C(C)C)N(C1CCN(C(=O)C3CCCC3)C1)C2=O (centres undefined) | ? | / | / | 20µM* | /
Cc1ccc(Nc2ccnc(N3CCCC(C(=O)NCc4ccc5c(c4)OCO5)C3)n2)cc1 (centres undefined) | 7.9µM* | / | / | 13µM* | i
O=C(NC1CCCN(c2ccnc3ccnn23)C1)c1cccc(Br)c1 (centres undefined) | 79µM* | / | / | ? | -8%[88.5 µM]
COc1cccc(-c2ccc(NC(=O)C3CCCN(Cc4cc(C(C)C)n[nH]4)C3)cc2)c1 (centres undefined) | 22µM* | i | ? | 40µM* | -4%
CCOC(=O)c1cccc(NC(=O)c2ccc3c(c2)N(CC)C2CCCCCN2C3=O)c1 (centres undefined) | ? | i | -24% | 20µM* | -2%
O=C(NCCc1ccc(Cl)cc1)c1ccc2nnc(-c3cc(C(F)(F)F)cc(C(F)(F)F)c3)n2c1 | 20µM* | / | / | 25µM* | i
CN(Cc1ccccc1)C1CCOC2(CCN(C(=O)NCc3ccc(F)cc3)CC2)C1 (centres undefined) | -23% | i | -7% | -18% | i
O=C(c1ccccn1)N1CCC2(CC1)CC(N(Cc1ccc(F)cc1)C1CC1)CCO2 (centres undefined) | ? | i | 2% | -16% | i
O=C(NCC1CC1)c1cc2n(n1)CC(c1ccc(Cl)cc1)OC2 (centres undefined) | ? | i | -7% | 40µM* | 0%
COc1cccc(NC(=O)COc2ccc(-c3nnc4n3CCCC4)cc2)c1 | 3% | i | -2% | -13% | ?
COC1(CC(C)C)NC(=O)C(O)(Cc2ccccc2)NC1=O (centres undefined) | / | / | / | / | i
Cc1cccc(N(C)C(=O)Cn2c(-c3cccc(Cl)c3)nc(C)c(CCO)c2=O)c1 | 35µM* | i | -9% | ? | -15%
COc1ccc(Nc2ccnc(N3CCC(C(=O)NCc4ccccc4OC)CC3)n2)cc1 | 28µM* | / | / | 32µM* | i
SMILES | HEK293 tox | Luciferase inh | NPR1 antag | 3T3 cytotox | GPT2 inhibitor
Cc1ccc(C)c(NS(=O)(=O)c2cc(C(=O)Nc3ccccc3-c3ccccc3)ccc2C)c1 | / | / | / | / | -8%
CN1c2cc(C(=O)N3CCN(c4ccc(F)cc4)CC3)ccc2C(=O)N2CCCCCC21 (centres undefined) | 45µM* | i | -13% | ? | 3%
Cc1nn2c(c1-c1ccccc1OCc1ccccc1)N(C(=O)c1cccnc1)CCC2 | -7%[172 µM] | i | 3%[70.6 µM] | ? | i
CC1=C[C@@H](CNCc2ccco2)[C@H](C(C)C)C[C@H]1Cc1nnc(C(C)(C)C)o1 | 63µM* | i | 1%[70.6 µM] | 100µM* | -3%[88.5 µM]
CCN1CCCC1CNC(=O)CCC1CCN(Cc2cn(CC)c3ccccc23)CC1 (centres undefined) | ? | i | -13% | ? | 3%
O=C(NCCCc1ccccc1)c1cc2n(n1)CC(c1ccc3c(c1)OCO3)OC2 (centres undefined) | ? | i | -23% | 28µM* | 5%
Cc1cccc(CN2CCNc3cnc(Oc4ccccc4)cc3C2)c1 | 89µM* | i | -14%[70.6 µM] | -28%[138 µM] | -8%[88.5 µM]
O=C(NCCn1cccc1-c1nc(-c2ccccc2)no1)c1ccc(F)c(Cl)c1 | 45µM* | i | -14% | ? | 0%
O=C(c1cc2ccccc2[nH]1)N1CCC(c2noc(C3CC3)n2)C1 (centres undefined) | ? | 28µM* | ? | ? | -1%
Cc1cnc(C(=O)N2CC(Oc3ccccc3-c3nc(C4CC4)no3)C2)cn1 | ? | i | 6% | -23% | -4%
COc1ccccc1C(=O)N1CCCN(c2cc(-c3ccc(Br)cc3)[nH]n2)CC1 | 40µM* | i | ? | ? | -29%
O=C(Cc1cccc(Cl)c1)NC1CCN(Cc2cccc(-c3ccc(F)c(F)c3)c2)CC1 | 20µM* | / | / | 16µM* | i
O=C(c1cccs1)N1CCCC(n2cc(-c3nc(-c4ccccc4)no3)nn2)C1 (centres undefined) | ? | 35µM* | ? | ? | i
O=C(c1cc(Cl)ccc1F)N1CCCC(n2cc(-c3nc(-c4ccccc4)no3)nn2)C1 (centres undefined) | 32µM* | ? | 16µM* | ? | i
COCCc1noc(C2Cc3ccccc3N2C(=O)CCc2cccc(OC)c2)n1 (centres undefined) | ? | / | / | ? | 4%
CN(CC[C@H]1CN(C(=O)c2ccnc(Cl)c2)CC[C@H]1CC(=O)O)c1ccccc1 | -6%[172 µM] | i | -1%[70.6 µM] | 28µM* | i
COc1ccccc1-c1cccc(CN2CCCC(C(=O)NCc3ccc(C(F)(F)F)cc3)C2)c1 (centres undefined) | 18µM* | / | / | 22µM* | ?
Cc1noc(-c2ccccc2Cl)c1C(=O)NCCC(c1ccccc1)c1ccccc1 | 25µM* | i | -5% | 28µM* | 5%
CCn1nccc1C(=O)N1CCC2(CC1)NCCc1c2[nH]c2ccccc12 | ? | i | 3% | -21% | -1%
CC(=O)NCCC(=O)N1CCOc2c(O)cc(-c3cccc(Cl)c3)cc2C1 | ? | i | 4% | -29% | 1%
COC(=O)C[C@H]1C(C)(C)[C@H](OC(=O)C(C)C)C2CC3=C4CC(=O)O[C@@H](c5ccoc5)[C@]4(C)CCC3[C@@]1(C)C2=O (some centres undefined) | / | / | / | / | i
